Data on five molecules can be found in PubChem BioAssay.

Molecules are shown by their SMILES. Activity calls are given as the source filed them.

Assay [1] in a line: small molecules captured by biotinylated probe aFSTL3 – biochemical, small-molecule microarray, fluorescence 635/667, stem cell growth factor project, primary screen (AID 1064).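 Note: measures binding of the biotinylated anti-FSTL3 antibody to printed compounds.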 The note with it: higher = more signal.
Assay [2] is described as follows: binders from COS7 lysate, DM2A8 probe, primary screen, torsin A project, cell lysate, small-molecule microarray, fluorescence 635/667 (AID 1065). Particulars: higher = more signal, COS7 lysate expressing mutant human TOR1A.
A short description of assay [3]: small molecules captured by biotinylated probe aFGF2 – biochemical, small-molecule microarray, fluorescence 635/667, stem cell growth factor project, primary screen (AID 1067).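 Note: measures binding of biotinylated aFGF2 protein to printed compounds on slides; z-score merges feature fluorescence and signal-to-noise across triplicate slides.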 Particulars: higher = more signal.
The nature of assay [4]: small molecules captured by biotinylated probe aFGF10 – biochemical, small-molecule microarray, fluorescence 635/667, stem cell growth factor project, primary screen (AID 1071).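 Note: score merges 667 nm spot intensity and signal to noise from triplicate slides.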 Particulars: higher = more signal.
Assay [5] deals with Neurogenic locus notch homolog protein 2 (Homo sapiens) (UniProt Q04721). Nature of the assay: small molecules binding Notch2 protein – biochemical, small-molecule microarray, 635 nm fluorescence, stem cell growth factors, primary screen (AID 1073). The note with it: higher = more signal.
Assay [6] concerns the target Pro-neuregulin-1, membrane-bound isoform (Homo sapiens) (UniProt Q02297). The experiment in a line: small molecules binding neuregulin-1 protein – biochemical, small-molecule microarray, fluorescence 635/667, psychiatric disease protein project, primary screen (AID 1075).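 Note: score combines 667 nm spot fluorescence with signal to noise.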 Particulars: NRG1 binding, 635 nm fluorescence, higher = more signal.
Assay [7] concerns Neuregulin-1 EGF-like domain. The experiment in a line: small molecules binding NRG1 EGF domain – biochemical, small-molecule microarray, 635 nm fluorescence, primary screen (AID 1081).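 Note: binding of the protein to compounds printed on small-molecule microarray slides.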 The note with it: higher = more signal.
Assay [8] in a line: FRG1 expression reporter modulators in myotubes – cell-based, C2C12 myotubes, firefly/Renilla luciferase, luminescence, FRG1 inhibition for FSHD, primary screen (AID 1084). Particulars: FRG1 promoter luciferase, higher = more signal, called active from +8 up or from −8 down.
Assay [9] in a line: small molecules captured by biotinylated probe aFST – biochemical, small-molecule microarray, fluorescence 635/667, stem cell growth factor project, primary screen (AID 1086).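 Note: score merges 667 nm fluorescence with signal-to-noise of each printed compound spot.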 Particulars: higher = more signal.
Assay [10] in a line: binders of probe aHhip on microarray, primary screen, stem cell growth factor project, biochemical, small-molecule microarray, fluorescence 635/667 (AID 1087).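 Note: score merges spot fluorescence at 667nm with spot signal to noise ratio.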 Particulars: higher = more signal.
For assay [11], the system named is PRMT1 (protein arginine N-methyltransferase 1). The experiment in a line: small molecules binding arginine methyltransferase PRMT1 – biochemical, small-molecule microarray, 635 nm fluorescence, primary screen (AID 1088).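 Note: binding of Prmt1 protein to compounds spotted on small-molecule microarray slides.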 Particulars: higher = more signal.
Assay [12] in a line: growth effects on S. cerevisiae YJM789 – YJM789 clinical isolate, OD600, 24 h, basal, primary screen (AID 1089).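 Note: growth of clinical yeast isolate S. cerevisiae YJM 789 seeded 1000 cells per well; test concentration not given here.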 Particulars: higher = more signal, called active from +8 up or from −8 down.
Assay [13] can be described thus: S. pombe growth modifiers, basal conditions – strain 972, OD600, 24 h, no modulator, primary screen (AID 1090).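 Note: basal condition with compound alone and no growth modifier present; test concentration not given here.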 Particulars: S. pombe 972 growth, higher = more signal, called active from +8 up or from −8 down.
Assay [14] can be described thus: budding yeast growth modifiers under rapamycin – strain BY4716, OD600, 96 h, primary screen (AID 1091). Note: test concentration not given here. The note with it: S. cerevisiae BY4716 + rapamycin, higher = more signal, called active from +8 up or from −8 down.
The target of assay [15] is Torsin-1A-interacting protein 2 (Homo sapiens) (UniProt Q8NFQ8). Nature of the assay: small molecules binding lysate-expressed LULL1 – cell lysate, human LULL1 lysate, 635/667 nm fluorescence, primary screen (AID 1092).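 Note: score merges per-feature 667 nm fluorescence with signal-to-noise.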 The note with it: small-molecule microarray, hLULL1 lysate binding, 635 nm fluorescence; higher = more signal.
Torsin-1A-interacting protein 2 (Homo sapiens), sequence (Q8NFQ8 whole entry, looked up): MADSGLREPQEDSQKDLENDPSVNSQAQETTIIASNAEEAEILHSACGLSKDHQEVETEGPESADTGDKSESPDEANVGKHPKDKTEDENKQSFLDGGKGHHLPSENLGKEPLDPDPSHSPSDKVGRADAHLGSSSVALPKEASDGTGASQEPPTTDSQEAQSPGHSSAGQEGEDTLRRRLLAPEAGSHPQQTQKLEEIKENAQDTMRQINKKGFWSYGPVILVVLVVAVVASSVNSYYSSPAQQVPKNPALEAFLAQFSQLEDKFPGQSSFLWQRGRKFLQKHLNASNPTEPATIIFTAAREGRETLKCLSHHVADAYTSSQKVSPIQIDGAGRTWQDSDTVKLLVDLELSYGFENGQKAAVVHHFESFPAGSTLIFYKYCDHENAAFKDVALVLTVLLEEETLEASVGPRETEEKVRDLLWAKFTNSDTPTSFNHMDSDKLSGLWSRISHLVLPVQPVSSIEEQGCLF
Assay [16] can be described thus: optical density change of DRC41 E. coli – strain DRC41, OD650, 24 h, E. coli filamentation project, primary screen (AID 1093).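 Note: MC1000 strain lacking acrAB efflux and sulA so SOS filamentation is blocked; test concentration not given here.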 The note with it: E. coli DRC41 growth, higher = more signal, called active from +8 up or from −8 down.
Assay [17] can be described thus: probe aLefty2 binding to arrayed compounds – biochemical, biotinylated probe, 635/667 nm fluorescence, primary screen (AID 1094).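 Note: score merges spot fluorescence near 667 nm with spot signal-to-noise ratio.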 The note with it: small-molecule microarray, higher = more signal.
Assay [18] has as its system Noggin (protein binding on small-molecule microarray). Nature of the assay: small molecules binding Noggin protein – biochemical, 635/667 nm fluorescence, primary screen (AID 1095).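 Note: score merges 667 nm feature fluorescence with signal to noise over triplicate slides.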 The note with it: 635 nm fluorescence, higher = more signal.
The target of assay [19] is Neurogenic locus notch homolog protein 3 (Homo sapiens) (UniProt Q9UM47). The experiment in a line: small molecules binding NOTCH3 protein – biochemical, 635/667 nm fluorescence, primary screen (AID 1096). Particulars: small-molecule microarray, 635 nm fluorescence, higher = more signal.
Neurogenic locus notch homolog protein 3 (Homo sapiens), sequence (Q9UM47 whole entry, looked up): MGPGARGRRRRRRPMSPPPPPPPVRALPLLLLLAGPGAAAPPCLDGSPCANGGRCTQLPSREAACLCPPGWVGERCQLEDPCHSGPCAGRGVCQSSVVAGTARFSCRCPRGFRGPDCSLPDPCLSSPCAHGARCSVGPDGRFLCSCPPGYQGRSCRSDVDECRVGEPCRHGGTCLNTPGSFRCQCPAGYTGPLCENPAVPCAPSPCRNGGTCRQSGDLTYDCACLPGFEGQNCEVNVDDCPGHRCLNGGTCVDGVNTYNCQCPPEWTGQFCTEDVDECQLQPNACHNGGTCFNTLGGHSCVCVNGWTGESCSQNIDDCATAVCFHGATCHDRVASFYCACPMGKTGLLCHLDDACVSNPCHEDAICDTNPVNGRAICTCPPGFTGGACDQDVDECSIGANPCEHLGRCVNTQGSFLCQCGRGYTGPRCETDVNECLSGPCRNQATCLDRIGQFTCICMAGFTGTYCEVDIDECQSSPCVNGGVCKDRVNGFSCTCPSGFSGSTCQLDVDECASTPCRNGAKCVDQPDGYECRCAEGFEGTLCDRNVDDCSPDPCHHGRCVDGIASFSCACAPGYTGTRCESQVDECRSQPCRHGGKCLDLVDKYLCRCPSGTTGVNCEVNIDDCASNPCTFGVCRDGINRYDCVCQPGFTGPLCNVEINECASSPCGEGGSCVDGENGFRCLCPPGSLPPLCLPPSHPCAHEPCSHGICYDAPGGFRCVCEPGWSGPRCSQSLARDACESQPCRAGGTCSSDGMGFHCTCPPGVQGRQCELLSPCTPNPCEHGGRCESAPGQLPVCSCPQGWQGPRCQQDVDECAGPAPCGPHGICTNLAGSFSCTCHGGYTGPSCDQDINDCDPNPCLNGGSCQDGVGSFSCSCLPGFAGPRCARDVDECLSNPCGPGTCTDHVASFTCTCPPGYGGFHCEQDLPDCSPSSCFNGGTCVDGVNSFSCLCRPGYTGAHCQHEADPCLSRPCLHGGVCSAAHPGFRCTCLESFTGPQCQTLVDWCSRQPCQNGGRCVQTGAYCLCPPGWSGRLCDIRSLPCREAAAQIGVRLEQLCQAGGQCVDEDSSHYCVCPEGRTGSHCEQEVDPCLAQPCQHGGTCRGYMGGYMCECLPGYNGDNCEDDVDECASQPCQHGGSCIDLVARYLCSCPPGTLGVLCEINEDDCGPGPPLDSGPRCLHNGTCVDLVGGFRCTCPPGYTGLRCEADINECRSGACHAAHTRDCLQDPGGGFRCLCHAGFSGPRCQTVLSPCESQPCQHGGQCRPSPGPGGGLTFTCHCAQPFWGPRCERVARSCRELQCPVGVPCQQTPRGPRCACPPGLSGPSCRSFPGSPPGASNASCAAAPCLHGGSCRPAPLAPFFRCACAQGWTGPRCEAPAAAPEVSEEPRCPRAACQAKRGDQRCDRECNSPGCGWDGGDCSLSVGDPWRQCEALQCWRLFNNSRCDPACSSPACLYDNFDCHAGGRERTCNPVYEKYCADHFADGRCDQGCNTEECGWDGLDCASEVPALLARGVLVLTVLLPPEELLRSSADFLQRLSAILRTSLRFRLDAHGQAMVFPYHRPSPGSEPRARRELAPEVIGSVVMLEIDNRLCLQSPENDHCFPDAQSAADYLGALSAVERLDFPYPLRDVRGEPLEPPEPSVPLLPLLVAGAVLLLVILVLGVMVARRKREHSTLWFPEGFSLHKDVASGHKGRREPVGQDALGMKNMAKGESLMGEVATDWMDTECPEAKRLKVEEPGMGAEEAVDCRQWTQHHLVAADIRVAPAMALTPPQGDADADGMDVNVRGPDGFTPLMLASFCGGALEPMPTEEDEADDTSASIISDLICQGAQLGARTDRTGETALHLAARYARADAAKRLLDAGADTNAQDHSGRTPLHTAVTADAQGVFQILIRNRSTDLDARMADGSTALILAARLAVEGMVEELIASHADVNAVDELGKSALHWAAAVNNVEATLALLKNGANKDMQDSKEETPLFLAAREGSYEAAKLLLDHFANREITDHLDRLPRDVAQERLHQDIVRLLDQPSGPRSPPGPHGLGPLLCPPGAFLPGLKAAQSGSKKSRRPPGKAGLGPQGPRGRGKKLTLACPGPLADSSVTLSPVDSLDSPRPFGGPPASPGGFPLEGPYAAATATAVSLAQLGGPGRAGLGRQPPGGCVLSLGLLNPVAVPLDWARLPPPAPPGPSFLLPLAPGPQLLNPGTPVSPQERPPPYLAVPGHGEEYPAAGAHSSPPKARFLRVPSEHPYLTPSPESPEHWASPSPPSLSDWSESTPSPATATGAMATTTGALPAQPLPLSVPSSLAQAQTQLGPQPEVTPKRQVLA
The nature of assay [20]: probe aEGFR binding to arrayed compounds – biochemical, biotinylated probe, 635/667 nm fluorescence, primary screen (AID 1097).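 Note: probe is a biotinylated anti-EGFR antibody binding compounds printed on slides; score combines fluorescence near 667 nm and signal to noise of each spot.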 The note with it: small-molecule microarray, higher = more signal.

Pro-neuregulin-1, membrane-bound isoform (Homo sapiens), sequence (Q02297 whole entry, looked up, the tested form may be a part, canonical isoform): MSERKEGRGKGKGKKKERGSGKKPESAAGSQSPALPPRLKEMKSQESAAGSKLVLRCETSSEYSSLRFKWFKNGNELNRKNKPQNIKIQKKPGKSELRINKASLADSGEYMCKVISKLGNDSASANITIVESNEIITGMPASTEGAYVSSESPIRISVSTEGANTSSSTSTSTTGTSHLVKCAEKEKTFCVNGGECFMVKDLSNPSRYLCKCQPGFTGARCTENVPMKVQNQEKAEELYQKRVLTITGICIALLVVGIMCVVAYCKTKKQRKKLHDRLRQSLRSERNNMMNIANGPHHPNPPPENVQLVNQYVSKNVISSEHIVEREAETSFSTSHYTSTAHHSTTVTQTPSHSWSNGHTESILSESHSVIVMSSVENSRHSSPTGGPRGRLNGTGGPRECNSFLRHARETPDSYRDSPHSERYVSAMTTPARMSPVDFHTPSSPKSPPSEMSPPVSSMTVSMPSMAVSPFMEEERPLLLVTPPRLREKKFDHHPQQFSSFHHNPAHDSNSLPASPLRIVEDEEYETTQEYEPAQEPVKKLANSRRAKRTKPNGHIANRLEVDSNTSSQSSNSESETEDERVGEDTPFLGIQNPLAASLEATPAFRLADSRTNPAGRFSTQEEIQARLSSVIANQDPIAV

On to `[N-]=[N+]=Nc1ccccc1C[C@]1(C(=O)N2CCCCC2)N=C(c2ccc(OCCCO)cc2)O[C@H]1c1ccccc1`, for which the composite z-score in [1] was 0.484; in [2] it was 0.593; in [3], -0.0332; in assay [4], 1.21; in assay [5], 1.36; in assay [6] it was 0.733. Also, the composite z-score in assay [7] was determined as 1.08; in assay [9], 0.933; in assay [10] it was 0.154; in [11] it was 1.33; in assay [15], 2.74; in assay [17] it was 0.131. Besides, the composite z-score worked out at 0.595 in assay [18], 1.1 in [19] and 0.279 in [20]. Besides, the z-score in [8] is -3.1 (inactive); in assay [12], -0.44 (inactive); in assay [13], -9.22 (active); in assay [14] it was 0.926 (inactive); in assay [16], 1 (inactive).
Regarding `CC(C)N1C(=O)[C@@]2(Cc3ccccc31)c1ccccc1C(=O)N(Cc1ccccc1C(F)(F)F)[C@H]2c1ccc(CO)cc1`, the composite z-score in assay [1] is -0.303; in [2], 0.0613; in [3] it was -0.0775; in assay [4], 0.108; in assay [5] it was 0.339; in assay [6] it was 0.39. For the same molecule, the composite z-score was 1.46 in [7]; 0.086 in assay [9]; -0.116 in assay [10]; 1.31 in assay [11]; 2.23 in assay [15]; -0.269 in assay [17]. Also, the composite z-score is 0.841 in assay [18], 0.99 in assay [19] and 0.116 in assay [20]. In addition, the z-score in assay [8] was -0.641 (inactive); in [12], -0.0493 (inactive); in [13], -0.706 (inactive); in assay [14] it was -1.81 (inactive); in assay [16], -0.569 (inactive).
Consider `C=CCNC(=O)[C@H]1[C@@H]2C(=O)O[C@@H](c3ccccc3)[C@@H](c3ccccc3)N2[C@@H](c2ccc(OCCO)cc2)[C@]12C(=O)Nc1ccc(C#Cc3ccc(OC)cc3)cc12`, for which the composite z-score in assay [1] is -0.179; in [2], 0.897; in [3] it was 0.0566; in assay [4] it was 0.705; in assay [5], 1.46; in assay [6], 1.52. The composite z-score was determined as 1.22 in assay [7]; 0.624 in assay [9]; 0.289 in [10]; 1.56 in assay [11]; 2.75 in assay [15]; 0.326 in assay [17]. Besides, the composite z-score in assay [18] was found to be 1.27; in assay [19], 1.11; in assay [20], 0.166. In addition, the z-score was 0.744 (inactive) in assay [8]; 3.23 (inactive) in assay [12]; 2.1 (inactive) in [13]; 5.57 (inactive) in [14]; 0.741 (inactive) in assay [16].
As for `COCCCNC(=O)[C@@]1(CCC(=O)OC(C)(C)C)N=C(c2ccc(OCCCO)cc2)O[C@H]1c1ccccc1`, the composite z-score in assay [1] worked out at 0.593; in assay [2], 0.737; in [3], 0.0584; in assay [4] it was 0.186; in assay [5], 1.23; in assay [6], 1.64. The composite z-score in assay [7] was 1.3; in assay [9], 1.16; in [10] it was 0.0424; in [11], 1.53; in [15] it was 3.51; in assay [17] it was 0.0296. Moreover, the composite z-score in assay [18] amounted to 1.56; in assay [19] it was 0.275; in [20], 0.0682. Moreover, the z-score in assay [8] was -1.79 (inactive); in assay [12], 0.241 (inactive); in [13], -0.629 (inactive); in assay [14], 0.0716 (inactive); in assay [16], 1.25 (inactive).
Regarding `CC(CO)N1C(=O)[C@@H]2[C@H]3C(=O)OCC=C[C@H]3OC23C=CCN(c2ccc4ccccc4c2)C(=O)[C@@H]13` (stereo not given in full), the composite z-score in [1] is 0.865; in assay [2] it was -1.47; in assay [3], -0.149; in assay [4], -0.451; in assay [5] it was -1.19; in assay [6] it was -1.2. For the same molecule, the composite z-score in assay [7] was 0.632; in assay [9], -0.946; in assay [10], -0.0994; in [11] it was -0.534; in assay [15], -1.16; in [17], 0.111. In addition, the composite z-score was -1.89 in assay [18], -1.4 in assay [19] and -0.301 in assay [20]. Further, the z-score was 0.621 (inactive) in assay [8]; -0.112 (inactive) in [12]; -0.688 (inactive) in [13]; -0.128 (inactive) in assay [14]; -0.594 (inactive) in assay [16].
